Data from PubChem BioAssay (EPA / NIEHS).
Values joined by “and” are separate entries in the source; they are usually repeats but may differ in a detail not shown here. Equal entries are not always repeated. Some compounds were tested as several samples or in several runs, with calls that do not always agree. Active and inactive are the calls of the source. The calls were made as follows: active = hit-call score of the fitted dose curve at least 0.9, where 1 is the maximum; inactive = score below 0.9.

Key:
[1] = ATG_CRE_CIS: Attagene CIS-FACTORIAL HepG2 Assay for human cAMP Responsive Element (CRE) binding protein 3 (AID 2282926); settings: HepG2 CRE cis-reporter, Attagene multiplexed mRNA; actives raise or lower the signal
Procedure, shortened: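 Capillary electrophoresis of 6-FAM-labelled, HpaI-digested PCR products quantified reporter transcripts. These came from HepG2 transiently transfected with cis-element reporters and exposed to test chemicals for 24 hours, with DMSO defining baseline activity.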

[2] = target: CCAAT/enhancer-binding protein beta (Homo sapiens) (UniProt P17676); assay: ATG_C_EBP_CIS: Attagene CIS-FACTORIAL HepG2 Assay for human CCAAT/Enhancer Binding Protein (C/EBP) beta (AID 2282927); settings: HepG2 Attagene cis-factorial transcription factor reporter; actives raise or lower the signal
Chain of CCAAT/enhancer-binding protein beta (Homo sapiens) (P17676 whole entry, looked up): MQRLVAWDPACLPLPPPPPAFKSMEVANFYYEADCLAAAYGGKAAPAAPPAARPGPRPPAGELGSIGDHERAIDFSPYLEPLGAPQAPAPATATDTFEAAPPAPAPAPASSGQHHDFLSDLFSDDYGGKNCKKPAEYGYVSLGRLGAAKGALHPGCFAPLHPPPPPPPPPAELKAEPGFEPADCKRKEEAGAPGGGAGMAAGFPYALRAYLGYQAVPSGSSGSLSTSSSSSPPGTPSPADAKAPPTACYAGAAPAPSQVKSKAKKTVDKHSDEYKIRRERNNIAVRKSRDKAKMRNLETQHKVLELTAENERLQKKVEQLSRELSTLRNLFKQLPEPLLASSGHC
Procedure, shortened: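 HepG2 transiently transfected with multiplexed reporter units under cis-regulatory promoters reporting endogenous C/EBPb activity. After 24 h exposure, reporter mRNA assayed by RT-PCR, fluorescent labelling, HpaI digestion and capillary electrophoresis; bidirectional fitting versus DMSO.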

[3] = ATG_CMV_CIS: Attagene CIS-FACTORIAL HepG2 Assay for human CMV (Internal Marker) (AID 2282928); settings: HepG2 CMV promoter reporter, transcription factor profiling; actives raise or lower the signal;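 also: endpoint acts as a background internal control marker rather than a target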
Procedure, shortened: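 Readout: fluorescent reporter cDNA fragments separated by capillary electrophoresis after RT-PCR and HpaI cut. Cells: HepG2 carrying transfected cis-promoter reporter constructs, dosed 24 h. Endpoint serves as background internal-marker control, fit bidirectionally versus DMSO.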

[4] = ATG_DR4_LXR_CIS: Attagene CIS-FACTORIAL HepG2 Assay for human Liver X Receptor (LXR), DR4 submotif (AID 2282929); settings: HepG2 Attagene DR4 cis-reporter, mRNA transcription; actives raise or lower the signal
Procedure, shortened: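 HepG2 cells transiently transfected with cis-promoter-driven multiplexed reporter units (DR4 element) were dosed for 24 h. Reporter mRNA was quantified by RT-PCR, fluorescent primer extension, HpaI digestion and capillary electrophoresis; bidirectional fitting versus DMSO baseline.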

[5] = target: Aryl hydrocarbon receptor (Homo sapiens) (UniProt P35869); assay: ATG_Ahr_CIS: Attagene CIS-FACTORIAL HepG2 Assay for human Aryl Hydrocarbon Receptor (Ahr) (AID 2282930); settings: HepG2 AhR cis-factorial reporter transcription; actives raise or lower the signal
Chain of Aryl hydrocarbon receptor (Homo sapiens) (P35869 whole entry, looked up): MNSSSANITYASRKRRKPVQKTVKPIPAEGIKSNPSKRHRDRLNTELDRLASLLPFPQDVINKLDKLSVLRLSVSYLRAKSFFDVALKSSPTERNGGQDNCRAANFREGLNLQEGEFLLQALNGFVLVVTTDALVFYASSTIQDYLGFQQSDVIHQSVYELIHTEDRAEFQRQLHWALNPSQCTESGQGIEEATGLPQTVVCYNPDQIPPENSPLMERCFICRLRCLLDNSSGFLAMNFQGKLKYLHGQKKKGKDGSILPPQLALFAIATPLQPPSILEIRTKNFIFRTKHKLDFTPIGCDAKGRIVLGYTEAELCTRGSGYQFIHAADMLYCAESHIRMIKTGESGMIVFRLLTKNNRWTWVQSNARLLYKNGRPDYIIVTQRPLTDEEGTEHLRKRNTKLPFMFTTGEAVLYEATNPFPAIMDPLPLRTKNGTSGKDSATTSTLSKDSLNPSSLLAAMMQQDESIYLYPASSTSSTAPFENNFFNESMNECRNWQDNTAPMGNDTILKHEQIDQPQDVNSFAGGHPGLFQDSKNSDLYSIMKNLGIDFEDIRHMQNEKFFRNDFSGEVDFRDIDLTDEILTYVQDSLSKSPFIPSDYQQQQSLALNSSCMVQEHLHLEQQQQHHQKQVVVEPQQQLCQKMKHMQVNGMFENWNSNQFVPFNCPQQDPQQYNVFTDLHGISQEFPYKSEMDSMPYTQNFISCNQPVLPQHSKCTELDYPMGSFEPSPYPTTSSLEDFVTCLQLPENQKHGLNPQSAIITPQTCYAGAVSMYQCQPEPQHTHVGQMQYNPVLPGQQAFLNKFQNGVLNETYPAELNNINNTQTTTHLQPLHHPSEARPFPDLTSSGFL
Procedure, shortened: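 HepG2 cells transiently transfected with cis-element-driven multiplexed reporter units; endogenous AhR activity read as reporter mRNA 24 h after dosing, via RT-PCR, 6-FAM labelling, HpaI digestion and capillary electrophoresis. Bidirectional fit relative to DMSO.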

[6] = ATG_AP_1_CIS: Attagene CIS-FACTORIAL HepG2 Assay for human Activator Protein 1 (AP-1) (AID 2282931); settings: HepG2 Attagene cis-factorial AP-1 reporter mRNA; actives raise or lower the signal
Procedure, shortened: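 HepG2 cells transiently transfected with cis-element-driven multiplex reporter units; 24 h compound exposure. Reporter mRNA quantified by RT-PCR, FAM-labelled fragments resolved by capillary electrophoresis; bidirectional fit versus DMSO baseline.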

[7] = ATG_AP_2_CIS: Attagene CIS-FACTORIAL HepG2 Assay for human Activator Protein 2 (AP-2) (AID 2282932); settings: HepG2 AP-2 cis-reporter, Attagene transcription factor profiling; actives raise or lower the signal
Procedure, shortened: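 Liver-derived HepG2 line, cis-reporter system measuring endogenous factors; 24 h dosing; reporter mRNA detected by fluorescent RT-PCR and capillary electrophoresis.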

[8] = ATG_BRE_CIS: Attagene CIS-FACTORIAL HepG2 Assay for human Bone Morphogenetic Protein (BMP) Response Element (BRE) (AID 2282933); settings: HepG2 BMP response element reporter, Attagene transcription factor profiling; actives raise or lower the signal
Procedure, shortened: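 Endogenous transcription factor activity read in transiently transfected HepG2 cells after 24 h chemical exposure. Bidirectional curve fitting against DMSO; readout is reporter transcript level by RT-PCR with capillary electrophoresis of labelled products.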

[9] = APR_HepG2_CellLoss_72hr: Apredica 72-hour HepG2 Assay for Cell Loss (AID 2282915); settings: high-content imaging
Procedure, shortened: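 HepG2 cells exposed 72 h to compound at 0.39–200 uM (10 concentrations, duplicate) in 0.5% DMSO. Fixed with 3.7% formaldehyde and Hoechst 33342-stained. Imaged at 20x; nuclear count gives cell number, fitted bidirectionally versus DMSO.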

[10] = APR_HepG2_P-H2AX_72hr: Apredica 72-hour HepG2 Assay for H2AX Phosphorylation (AID 2282916); settings: imaging, actives raise or lower the signal;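 also: phospho-histone H2A.x immunostain intensity per cell marking DNA damage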
Procedure, shortened: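 Phospho-histone H2A.x immunofluorescence, multiplexed with Hoechst and c-Jun, quantified by high-content imaging. Compounds applied to HepG2 for 72 h across ten concentrations (0.39–200 uM, 0.5% DMSO), in duplicate; DMSO baseline.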

[11] = APR_HepG2_MitoMembPot_72hr: Apredica 72-hour HepG2 Assay for Mitochondrial Membrane Potential (AID 2282917); settings: imaging, actives raise or lower the signal
Procedure, shortened: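 HepG2 cells dosed 72 hr with compound at 0.39–200 uM in duplicate, 0.5% v/v DMSO final. Mitochondria stained with 250 nM MitoTracker Red CMXRos for 30 min before formaldehyde fixation, imaged by high-content fluorescence; bidirectional fit versus DMSO.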

[12] = APR_HepG2_MitoticArrest_72hr: Apredica 72-hour HepG2 Assay for Mitotic Arrest (AID 2282918); settings: high-content imaging, actives raise or lower the signal
Procedure, shortened: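 HepG2 cells were exposed for 72 hr to compound at 0.39–200 uM (10 concentrations, duplicate) in 0.5% v/v DMSO, fixed in 3.7% formaldehyde, immunostained for phospho-histone H3 with Hoechst 33342 and imaged by high-content fluorescence; bidirectional fits versus DMSO.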

[13] = APR_HepG2_MicrotubuleCSK_72hr: Apredica 72-hour HepG2 Assay for Microtubule CSK Stabilty (AID 2282919); settings: HepG2 microtubule cytoskeleton, high-content imaging, actives raise or lower the signal
Procedure, shortened: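 HepG2, 72 hr cmpd exposure, 0.39–200 uM (10 pts, duplicate), 0.5% DMSO. 3.7% formaldehyde fix, 0.5% Triton perm, anti-alpha-tubulin/Cy5 plus Hoechst. HCS fluorescence intensity; bidirectional fit vs DMSO baseline; taxol as positive control.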

[14] = APR_HepG2_P-H2AX_24hr: Apredica 24-hour HepG2 Assay for H2AX Phosphorylation (AID 2282920); settings: high-content imaging, actives raise or lower the signal
Procedure, shortened: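 HepG2 human liver cells were exposed for 24 hr to compounds at 0.39–200 uM in duplicate, with 0.5% v/v DMSO final. Fixed cells were immunostained for phospho-histone H2A.x plus Hoechst 33342, imaged by HCS fluorescence, and fitted bidirectionally against DMSO.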

[15] = APR_HepG2_StressKinase_72hr: Apredica 72-hour HepG2 Assay for Stress Kinase (AID 2282921); settings: HepG2 stress kinase (phospho-c-Jun) imaging, actives raise or lower the signal
Procedure, shortened: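 Stress kinase signal is phospho-c-Jun immunofluorescence (1:500 primary, Cy3 secondary) in fixed, permeabilized human HepG2 cells imaged at 20x. Exposure lasted 72 hr over ten concentrations from 0.39 to 200 uM, 0.5% DMSO, in duplicate. Bidirectional fit versus DMSO.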

[16] = APR_HepG2_StressKinase_24hr: Apredica 24-hour HepG2 Assay for Stress Kinase (AID 2282922); settings: HepG2 stress kinase (phospho-c-Jun) imaging, actives raise or lower the signal
Procedure, shortened: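 Read-out: phospho-c-Jun immunofluorescence (Cy3 secondary) quantified by high-content imaging at 20x, nuclei defined by Hoechst 33342. Human HepG2 liver cells dosed 24 hr, 0.39–200 uM, DMSO 0.5% v/v; gain or loss of signal fitted relative to DMSO.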

[17] = APR_HepG2_p53Act_72hr: Apredica 72-hour HepG2 Assay for p53 Activation (AID 2282923); settings: high-content imaging, actives raise or lower the signal;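 also: average cellular p53 protein immunofluorescence intensity in HepG2 cells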
Procedure, shortened: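 After 72 h with compound (ten points, 0.39 to 200 uM, final DMSO 0.5% v/v), fixed HepG2 cells were labelled with sheep anti-p53 and Hoechst 33342 and imaged; gain or loss versus DMSO scored.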

[18] = APR_HepG2_MitoMass_72hr: Apredica 72-hour HepG2 Assay for Mitochondrial Mass (AID 2282924); settings: high-content imaging, actives raise or lower the signal;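 also: MitoTracker Red CMXRos stain intensity per cell imaged as mitochondrial mass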
Procedure, shortened: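 Read-out: MitoTracker Red fluorescence intensity from automated imaging (20x, six fields per well) in human HepG2 liver cells. Dosing ran 72 hr, 0.39–200 uM, 0.5% DMSO; bidirectional curve fitting versus DMSO baseline.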

[19] = APR_HepG2_NuclearSize_72hr: Apredica 72-hour HepG2 Assay for Nuclear Size (AID 2282925); settings: high-content imaging, actives raise or lower the signal
Procedure, shortened: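 Read-out: nuclear diameter from Hoechst 33342 images (ArrayScan, 20x, six fields/well), via cell-cycle image analysis. HepG2 were dosed 0.39–200 uM for 72 hr in 0.5% DMSO. Bidirectional fit relative to DMSO.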

Measured: AC50

c1ccc2c(c1)-c1ccc3ccc4cccc5cc-2c1c3c45
inactive: [1] | [2] | [3] | [4] | [6] | [7] | [8]
active: [5] 0.543 µM

C=CCOC(=O)/C=C\C(=O)OCC=C
active: [1] 27.1 µM | [3] 63.8 µM | [4] 27.9 µM | [5] 61.2 µM | [7] 21.7 µM
inactive: [2] | [6] | [8]

CC1COC(=O)O1 (stereo unspecified)
inactive: [1] | [2] | [3] | [4] | [5] | [6] | [7] | [8]

CC(O)CNCC(C)O (stereo unspecified)
inactive: [1] | [2] | [3] | [4] | [5] | [6] | [7] | [8]

[Cl][Dy]([Cl])[Cl]
inactive: [1] | [2] | [3] | [4] | [5] | [6] | [7] | [8]

C[C@]12CC[C@@H]3c4ccc(O)cc4CC[C@H]3[C@@H]1CC[C@@H]2O
active: [9] 28.6 µM | [10] 30.7 µM | [12] 32.8 µM | [14] 24.5 µM | [17] 25.6 µM | [3] 19.5 µM [middle of 4 runs] | [5] 27.7 µM and 62.5 µM
inactive: [11] | [13] | [15] | [16] | [18] | [19] | [1] | [2] | [3] | [4] | [5] | [6] | [8]

CCCCOCC(C)OCC(C)O (stereo unspecified)
inactive: [1] | [2] | [3] | [4] | [5] | [6] | [7] | [8]

CC(=O)c1ccc(O)cc1
inactive: [1] | [2] | [3] | [4] | [5] | [6] | [7] | [8]

O=Cc1ccccc1O
inactive: [1] | [2] | [3] | [4] | [6] | [7] | [8]
active: [5] 48.5 µM

CC/C=C\CCCCO
inactive: [1] | [2] | [3] | [4] | [5] | [6] | [7] | [8]

CNC(=C[N+](=O)[O-])NCCSCc1ccc(CN(C)C)o1
inactive: [1] | [2] | [3] | [4] | [5] | [6] | [7] | [8]

CC(=O)C1=C(C)[C@@H]2C[C@@]3(C1)[C@H](C)CC[C@H]3C2(C)C
inactive: [2] | [7] | [8]
active: [1] 76.3 µM | [3] 68.8 µM | [4] 58.8 µM | [5] 55.3 µM | [6] 76.9 µM

C=CC(O)CCCCC (stereo unspecified)
inactive: [1] | [2] | [3] | [5] | [6] | [7] | [8]
active: [4] 37.3 µM
